# Experiments:
# Test in all cases: DAPPL (digital affinity profiling via proximity ligation, sequencing); 10 mM Tris-HCl pH 7.5, 50 mM NaCl, 1 mM DTT, 4% glycerol, room temperature, 30 min; GST-TFs on glutathione beads, 16-mer random dsDNA library, 0.1% formaldehyde crosslink after washing; high values mean tight binding
# [1] = molecular target: T1, FEV (Homo sapiens, UniProt Q99581 1-238); settings: protein: recombinant; tags: N-terminal GST; dsDNA, one strand shown
# T1 sequence: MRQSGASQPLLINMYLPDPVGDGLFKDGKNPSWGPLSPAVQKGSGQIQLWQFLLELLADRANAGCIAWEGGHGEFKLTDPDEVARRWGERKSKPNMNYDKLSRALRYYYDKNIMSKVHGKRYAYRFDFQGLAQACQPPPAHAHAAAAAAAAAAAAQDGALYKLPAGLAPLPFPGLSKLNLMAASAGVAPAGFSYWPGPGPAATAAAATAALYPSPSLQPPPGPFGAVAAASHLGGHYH
# How it was run: (§1)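 Yeast served to express human transcription factors as GST fusions, which were then captured on glutathione beads and labelled with DNA barcodes. Pooled with a tag-only sample, they were incubated with 200 nmole of a 16-mer random double-stranded DNA library for 30 min at room temperature in Tris/NaCl/DTT/glycerol buffer, washed, crosslinked with 0.1% formaldehyde, ligated by proximity, amplified by PCR and sequenced. Dividing each hexamer's read frequency for a factor by its frequency for the tag-only sample gives the binding signal.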
# [2] = molecular target: ETV5 (Homo sapiens, UniProt P41161 1-510); settings: protein: recombinant; tags: N-terminal GST; dsDNA, one strand shown
# Chain of ETV5 (P41161 whole entry): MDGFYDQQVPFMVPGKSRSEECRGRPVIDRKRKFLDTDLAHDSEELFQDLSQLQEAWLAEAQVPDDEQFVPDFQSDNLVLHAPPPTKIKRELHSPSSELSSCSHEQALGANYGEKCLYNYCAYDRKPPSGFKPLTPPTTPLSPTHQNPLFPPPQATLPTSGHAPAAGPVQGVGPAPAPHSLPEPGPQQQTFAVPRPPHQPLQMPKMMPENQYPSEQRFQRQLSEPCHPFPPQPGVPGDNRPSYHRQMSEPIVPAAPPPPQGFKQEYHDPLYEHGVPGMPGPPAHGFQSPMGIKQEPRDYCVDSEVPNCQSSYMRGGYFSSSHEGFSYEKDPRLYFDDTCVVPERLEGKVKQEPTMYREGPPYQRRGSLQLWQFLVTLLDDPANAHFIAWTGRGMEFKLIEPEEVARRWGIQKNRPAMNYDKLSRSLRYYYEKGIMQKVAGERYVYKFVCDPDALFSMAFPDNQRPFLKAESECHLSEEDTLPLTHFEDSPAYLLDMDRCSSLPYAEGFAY
# How it was run: as §1
# [3] = molecular target: HSF1 (Homo sapiens, UniProt Q00613 1-529); settings: protein: recombinant; tags: N-terminal GST; chain copies: 3; dsDNA, one strand shown
# Chain of HSF1 (Q00613 whole entry): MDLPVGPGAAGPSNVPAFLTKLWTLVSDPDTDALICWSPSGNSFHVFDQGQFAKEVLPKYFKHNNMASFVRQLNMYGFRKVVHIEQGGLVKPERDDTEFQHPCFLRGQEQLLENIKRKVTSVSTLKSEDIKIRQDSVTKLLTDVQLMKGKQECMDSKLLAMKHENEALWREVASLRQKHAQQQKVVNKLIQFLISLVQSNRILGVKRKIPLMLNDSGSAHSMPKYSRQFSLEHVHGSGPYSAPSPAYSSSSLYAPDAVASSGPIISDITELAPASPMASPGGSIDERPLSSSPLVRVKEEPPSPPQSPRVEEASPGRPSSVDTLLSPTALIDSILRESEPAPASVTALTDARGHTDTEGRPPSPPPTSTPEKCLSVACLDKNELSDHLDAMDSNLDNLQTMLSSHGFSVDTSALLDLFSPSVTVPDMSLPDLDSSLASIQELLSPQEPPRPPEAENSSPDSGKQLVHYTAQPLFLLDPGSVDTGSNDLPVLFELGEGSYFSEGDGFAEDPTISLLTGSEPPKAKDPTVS
# How it was run: as §1
# [4] = molecular target: T2, SPIC (Homo sapiens, UniProt Q8N5J4 1-248); settings: protein: recombinant; tags: N-terminal GST; dsDNA, one strand shown
# T2 sequence: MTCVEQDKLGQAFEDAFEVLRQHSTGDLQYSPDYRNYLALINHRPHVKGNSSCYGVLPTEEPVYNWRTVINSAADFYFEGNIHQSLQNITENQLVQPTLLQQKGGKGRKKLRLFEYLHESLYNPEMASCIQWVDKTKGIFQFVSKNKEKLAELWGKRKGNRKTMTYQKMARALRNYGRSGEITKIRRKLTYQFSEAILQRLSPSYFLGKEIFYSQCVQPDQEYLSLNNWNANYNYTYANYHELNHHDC
# How it was run: as §1
# [5] = molecular target: ELF4 (Homo sapiens, UniProt Q99607 1-663); settings: protein: recombinant; tags: N-terminal GST; dsDNA, one strand shown
# Chain of ELF4 (Q99607 whole entry): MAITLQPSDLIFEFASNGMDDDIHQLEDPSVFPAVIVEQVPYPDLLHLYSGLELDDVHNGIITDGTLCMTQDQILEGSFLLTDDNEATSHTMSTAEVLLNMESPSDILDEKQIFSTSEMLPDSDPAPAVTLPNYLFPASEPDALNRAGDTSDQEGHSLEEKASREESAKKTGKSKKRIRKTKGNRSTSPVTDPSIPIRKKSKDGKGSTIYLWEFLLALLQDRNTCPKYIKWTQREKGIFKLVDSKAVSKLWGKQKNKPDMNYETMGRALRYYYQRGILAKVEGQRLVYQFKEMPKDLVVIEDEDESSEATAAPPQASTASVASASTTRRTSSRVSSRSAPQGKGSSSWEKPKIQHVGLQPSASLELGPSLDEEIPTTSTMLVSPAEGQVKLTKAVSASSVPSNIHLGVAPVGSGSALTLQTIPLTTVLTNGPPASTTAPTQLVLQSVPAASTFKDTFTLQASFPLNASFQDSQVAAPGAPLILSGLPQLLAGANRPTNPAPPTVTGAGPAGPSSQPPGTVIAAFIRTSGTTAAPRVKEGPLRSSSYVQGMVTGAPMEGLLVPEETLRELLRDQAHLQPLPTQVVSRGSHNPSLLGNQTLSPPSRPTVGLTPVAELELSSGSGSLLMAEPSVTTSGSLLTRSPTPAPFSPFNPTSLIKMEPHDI
# How it was run: as §1
# [6] = molecular target: T3, ELK4 (Homo sapiens, UniProt P28324-2 1-405); settings: protein: recombinant; tags: N-terminal GST; dsDNA, one strand shown
# T3 sequence: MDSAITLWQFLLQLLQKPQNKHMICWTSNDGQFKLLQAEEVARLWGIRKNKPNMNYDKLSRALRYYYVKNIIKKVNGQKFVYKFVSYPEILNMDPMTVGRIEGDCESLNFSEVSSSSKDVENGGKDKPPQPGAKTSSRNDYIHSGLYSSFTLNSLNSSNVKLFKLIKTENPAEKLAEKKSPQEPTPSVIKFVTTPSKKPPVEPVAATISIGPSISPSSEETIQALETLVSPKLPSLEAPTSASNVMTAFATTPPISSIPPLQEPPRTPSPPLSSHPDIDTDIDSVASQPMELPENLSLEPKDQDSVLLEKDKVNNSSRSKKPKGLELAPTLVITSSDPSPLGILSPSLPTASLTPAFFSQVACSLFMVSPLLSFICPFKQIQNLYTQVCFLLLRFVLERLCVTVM
# How it was run: as §1
# [7] = molecular target: T4, ETV2 (Homo sapiens, UniProt O00321 1-342); settings: protein: recombinant; tags: N-terminal GST; dsDNA, one strand shown
# T4 sequence: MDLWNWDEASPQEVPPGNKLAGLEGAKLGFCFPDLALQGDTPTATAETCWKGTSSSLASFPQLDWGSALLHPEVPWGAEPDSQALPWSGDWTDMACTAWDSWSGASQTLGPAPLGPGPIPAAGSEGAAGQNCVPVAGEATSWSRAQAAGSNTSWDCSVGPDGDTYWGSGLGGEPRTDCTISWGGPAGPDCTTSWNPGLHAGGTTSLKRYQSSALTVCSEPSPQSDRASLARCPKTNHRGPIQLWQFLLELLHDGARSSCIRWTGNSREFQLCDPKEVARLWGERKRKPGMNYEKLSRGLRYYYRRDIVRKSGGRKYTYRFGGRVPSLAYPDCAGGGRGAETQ
# How it was run: as §1
# [8] = molecular target: T5, ELF3 (Homo sapiens, UniProt P78545 1-371); settings: protein: recombinant; tags: N-terminal GST; dsDNA, one strand shown
# T5 sequence: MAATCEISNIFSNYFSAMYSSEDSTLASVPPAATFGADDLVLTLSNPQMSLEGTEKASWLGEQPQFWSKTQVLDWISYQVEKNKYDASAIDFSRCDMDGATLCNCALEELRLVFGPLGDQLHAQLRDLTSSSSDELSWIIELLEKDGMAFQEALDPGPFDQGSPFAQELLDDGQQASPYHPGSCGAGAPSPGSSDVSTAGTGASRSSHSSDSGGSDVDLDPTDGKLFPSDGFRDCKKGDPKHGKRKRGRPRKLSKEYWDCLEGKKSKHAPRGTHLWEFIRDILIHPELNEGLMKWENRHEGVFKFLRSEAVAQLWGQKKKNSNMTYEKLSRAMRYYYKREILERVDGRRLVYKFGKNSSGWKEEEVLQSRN
# How it was run: as §1
# [9] = molecular target: CRX (Homo sapiens, UniProt O43186 1-299); settings: protein: recombinant; tags: N-terminal GST; dsDNA, one strand shown
# Chain of CRX (O43186 whole entry): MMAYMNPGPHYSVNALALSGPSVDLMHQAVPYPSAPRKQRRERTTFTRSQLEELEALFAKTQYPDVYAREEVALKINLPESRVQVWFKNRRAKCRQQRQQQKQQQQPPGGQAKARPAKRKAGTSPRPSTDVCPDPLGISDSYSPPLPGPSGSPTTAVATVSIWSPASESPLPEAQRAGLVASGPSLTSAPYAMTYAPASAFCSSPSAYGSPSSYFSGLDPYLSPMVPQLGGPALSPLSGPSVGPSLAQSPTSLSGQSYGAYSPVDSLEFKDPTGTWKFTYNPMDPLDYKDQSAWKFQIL
# How it was run: as §1
# [10] = molecular target: ETV1 (Homo sapiens, UniProt P50549 1-477); settings: protein: recombinant; tags: N-terminal GST; dsDNA, one strand shown
# Chain of ETV1 (P50549 whole entry): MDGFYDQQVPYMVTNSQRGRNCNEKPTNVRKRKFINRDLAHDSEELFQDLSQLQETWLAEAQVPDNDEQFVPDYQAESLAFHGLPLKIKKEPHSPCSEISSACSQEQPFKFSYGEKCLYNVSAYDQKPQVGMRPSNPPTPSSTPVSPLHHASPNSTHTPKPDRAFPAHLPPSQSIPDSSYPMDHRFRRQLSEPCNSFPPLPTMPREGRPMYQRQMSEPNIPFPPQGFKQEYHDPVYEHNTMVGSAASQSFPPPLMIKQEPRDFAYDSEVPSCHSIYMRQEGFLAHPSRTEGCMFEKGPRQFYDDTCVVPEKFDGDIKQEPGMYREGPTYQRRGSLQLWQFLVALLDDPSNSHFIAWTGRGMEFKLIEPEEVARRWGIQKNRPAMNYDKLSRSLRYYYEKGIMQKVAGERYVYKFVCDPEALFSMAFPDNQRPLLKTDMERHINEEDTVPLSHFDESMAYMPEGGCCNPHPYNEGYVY
# How it was run: as §1
# [11] = molecular target: T6, ERF (Homo sapiens, UniProt P50548 1-548); settings: protein: recombinant; tags: N-terminal GST; dsDNA, one strand shown
# T6 sequence: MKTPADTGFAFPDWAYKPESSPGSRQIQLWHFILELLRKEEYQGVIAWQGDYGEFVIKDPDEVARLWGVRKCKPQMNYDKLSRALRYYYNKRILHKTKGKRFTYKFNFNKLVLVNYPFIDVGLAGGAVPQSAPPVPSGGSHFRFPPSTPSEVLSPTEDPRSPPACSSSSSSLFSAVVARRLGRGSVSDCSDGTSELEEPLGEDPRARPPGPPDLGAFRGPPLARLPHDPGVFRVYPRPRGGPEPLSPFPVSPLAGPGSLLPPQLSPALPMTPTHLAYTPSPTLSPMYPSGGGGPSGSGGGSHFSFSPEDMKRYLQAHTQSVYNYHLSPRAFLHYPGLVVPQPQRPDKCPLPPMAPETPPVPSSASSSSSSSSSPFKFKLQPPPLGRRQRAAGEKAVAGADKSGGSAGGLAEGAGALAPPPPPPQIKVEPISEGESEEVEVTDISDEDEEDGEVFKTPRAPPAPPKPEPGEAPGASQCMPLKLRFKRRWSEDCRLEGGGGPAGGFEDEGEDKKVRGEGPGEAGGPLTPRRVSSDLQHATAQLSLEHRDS
# How it was run: as §1
# [12] = molecular target: T7, ETV3L (Homo sapiens, UniProt Q6ZN32 1-361); settings: protein: recombinant; tags: N-terminal GST; dsDNA, one strand shown
# T7 sequence: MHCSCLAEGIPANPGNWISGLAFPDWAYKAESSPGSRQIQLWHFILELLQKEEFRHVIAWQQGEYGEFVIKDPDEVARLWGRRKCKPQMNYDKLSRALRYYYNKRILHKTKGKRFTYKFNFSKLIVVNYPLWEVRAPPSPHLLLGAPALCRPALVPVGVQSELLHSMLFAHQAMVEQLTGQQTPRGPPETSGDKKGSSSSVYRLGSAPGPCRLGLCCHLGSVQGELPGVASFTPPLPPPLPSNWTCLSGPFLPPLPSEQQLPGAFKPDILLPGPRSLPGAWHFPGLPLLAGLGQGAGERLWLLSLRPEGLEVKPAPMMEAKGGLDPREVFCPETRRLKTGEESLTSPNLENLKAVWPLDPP
# How it was run: as §1
# [13] = molecular target: T8, ETS2 (Homo sapiens, UniProt P15036 1-469); settings: protein: recombinant; tags: N-terminal GST; dsDNA, one strand shown
# T8 sequence: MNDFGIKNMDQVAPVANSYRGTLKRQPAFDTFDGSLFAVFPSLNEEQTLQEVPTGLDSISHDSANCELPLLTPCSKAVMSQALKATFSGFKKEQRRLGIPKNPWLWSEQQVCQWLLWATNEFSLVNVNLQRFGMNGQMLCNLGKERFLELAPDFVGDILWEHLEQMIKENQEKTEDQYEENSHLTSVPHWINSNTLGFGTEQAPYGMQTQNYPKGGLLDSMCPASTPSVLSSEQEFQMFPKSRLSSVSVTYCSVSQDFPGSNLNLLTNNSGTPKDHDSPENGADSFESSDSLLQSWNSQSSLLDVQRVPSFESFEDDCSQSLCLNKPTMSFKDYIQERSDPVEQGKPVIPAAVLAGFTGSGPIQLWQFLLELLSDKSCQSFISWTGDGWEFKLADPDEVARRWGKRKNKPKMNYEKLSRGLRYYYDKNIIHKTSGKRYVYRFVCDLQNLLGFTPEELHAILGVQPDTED
# How it was run: as §1
# [14] = molecular target: T9, SPDEF (Homo sapiens, UniProt O95238 1-335); settings: protein: recombinant; tags: N-terminal GST; dsDNA, one strand shown
# T9 sequence: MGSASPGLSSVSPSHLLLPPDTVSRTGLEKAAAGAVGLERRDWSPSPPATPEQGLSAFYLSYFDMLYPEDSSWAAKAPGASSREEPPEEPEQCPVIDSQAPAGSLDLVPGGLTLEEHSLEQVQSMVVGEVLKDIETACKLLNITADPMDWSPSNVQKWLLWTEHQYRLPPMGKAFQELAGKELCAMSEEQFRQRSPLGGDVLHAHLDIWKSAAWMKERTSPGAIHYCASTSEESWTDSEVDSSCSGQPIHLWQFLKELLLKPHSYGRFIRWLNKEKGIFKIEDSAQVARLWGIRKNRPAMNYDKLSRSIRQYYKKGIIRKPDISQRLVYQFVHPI
# How it was run: as §1
# [15] = molecular target: T10, ETV7 (Homo sapiens, UniProt Q9Y603 1-341); settings: protein: recombinant; tags: N-terminal GST; dsDNA, one strand shown
# T10 sequence: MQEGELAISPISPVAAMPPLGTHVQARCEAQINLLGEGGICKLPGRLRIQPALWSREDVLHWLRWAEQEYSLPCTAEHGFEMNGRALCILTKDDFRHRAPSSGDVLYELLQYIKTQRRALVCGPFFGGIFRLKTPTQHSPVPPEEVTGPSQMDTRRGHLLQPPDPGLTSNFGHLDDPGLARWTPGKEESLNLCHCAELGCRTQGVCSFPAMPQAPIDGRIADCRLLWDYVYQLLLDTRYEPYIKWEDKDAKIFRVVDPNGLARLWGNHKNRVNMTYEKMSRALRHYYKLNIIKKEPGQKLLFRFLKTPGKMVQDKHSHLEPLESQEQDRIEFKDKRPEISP
# How it was run: as §1
# [16] = molecular target: T11, ELF5 (Homo sapiens, UniProt Q9UKW6-2 1-255); settings: protein: recombinant; tags: N-terminal GST; dsDNA, one strand shown
# T11 sequence: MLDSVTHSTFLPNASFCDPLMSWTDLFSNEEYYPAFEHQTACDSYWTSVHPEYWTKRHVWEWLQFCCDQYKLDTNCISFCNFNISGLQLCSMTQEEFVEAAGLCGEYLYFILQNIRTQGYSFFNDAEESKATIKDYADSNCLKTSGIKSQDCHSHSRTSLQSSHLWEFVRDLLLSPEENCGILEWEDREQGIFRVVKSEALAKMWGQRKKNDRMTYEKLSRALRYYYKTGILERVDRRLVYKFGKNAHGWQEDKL
# How it was run: as §1
# [17] = molecular target: T12, ETV3 (Homo sapiens, UniProt P41162-2 1-143); settings: protein: recombinant; tags: N-terminal GST; dsDNA, one strand shown
# T12 sequence: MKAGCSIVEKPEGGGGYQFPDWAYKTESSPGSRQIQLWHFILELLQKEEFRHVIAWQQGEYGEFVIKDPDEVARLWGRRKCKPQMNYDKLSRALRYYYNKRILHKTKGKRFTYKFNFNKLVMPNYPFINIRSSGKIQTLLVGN
# How it was run: as §1
# [18] = molecular target: ETV6 (Homo sapiens, UniProt P41212 1-452); settings: protein: recombinant; tags: N-terminal GST; dsDNA, one strand shown
# Chain of ETV6 (P41212 whole entry): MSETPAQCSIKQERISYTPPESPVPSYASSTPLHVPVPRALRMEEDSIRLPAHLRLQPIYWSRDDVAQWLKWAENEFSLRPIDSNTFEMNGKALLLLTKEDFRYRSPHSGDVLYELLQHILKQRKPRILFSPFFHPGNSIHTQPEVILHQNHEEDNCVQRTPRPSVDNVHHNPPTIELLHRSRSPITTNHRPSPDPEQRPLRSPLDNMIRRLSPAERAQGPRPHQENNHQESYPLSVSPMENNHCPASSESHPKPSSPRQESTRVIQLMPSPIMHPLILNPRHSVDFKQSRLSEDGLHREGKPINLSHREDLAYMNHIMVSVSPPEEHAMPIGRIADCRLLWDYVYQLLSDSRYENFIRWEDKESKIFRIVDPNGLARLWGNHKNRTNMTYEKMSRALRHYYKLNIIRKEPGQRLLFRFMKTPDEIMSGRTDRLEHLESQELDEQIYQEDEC
# How it was run: as §1
sequence,measurement,setting,value
TACACT,binding signal,[1],"1.5 fold enrichment (6-mer frequency, TF over GST control)"
same,binding signal,[2],"1.5 fold enrichment (6-mer frequency, TF over GST control)"
same,binding signal,[3],"1.31 fold enrichment (6-mer frequency, TF over GST control)"
same,binding signal,[4],"1.58 fold enrichment (6-mer frequency, TF over GST control)"
same,binding signal,[5],"1.42 fold enrichment (6-mer frequency, TF over GST control)"
same,binding signal,[6],"1.53 fold enrichment (6-mer frequency, TF over GST control)"
same,binding signal,[7],"1.46 fold enrichment (6-mer frequency, TF over GST control)"
same,binding signal,[8],"1.36 fold enrichment (6-mer frequency, TF over GST control)"
same,binding signal,[9],"1.35 fold enrichment (6-mer frequency, TF over GST control)"
same,binding signal,[10],"1.59 fold enrichment (6-mer frequency, TF over GST control)"
same,binding signal,[11],"1.51 fold enrichment (6-mer frequency, TF over GST control)"
same,binding signal,[12],"1.51 fold enrichment (6-mer frequency, TF over GST control)"
same,binding signal,[13],"1.49 fold enrichment (6-mer frequency, TF over GST control)"
same,binding signal,[14],"1.55 fold enrichment (6-mer frequency, TF over GST control)"
same,binding signal,[15],"1.49 fold enrichment (6-mer frequency, TF over GST control)"
same,binding signal,[16],"1.52 fold enrichment (6-mer frequency, TF over GST control)"
same,binding signal,[17],"1.45 fold enrichment (6-mer frequency, TF over GST control)"
same,binding signal,[18],"1.6 fold enrichment (6-mer frequency, TF over GST control)"
